CYP2C9 inhib – human CYP2C9 inhibition. inhibition, % at 5 µM. P11712. CYP2C9 Supersomes, luciferin-H conversion, luminescence. hit rate 20% among 96,000;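 active = blocking of liver enzyme CYP2C9 beyond about 50% at 5 µM, limit read from the data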
DAT uptake mod – human DAT dopamine uptake with cocaine, either direction; LLC-PK1 hDAT cells, [14C]-dopamine uptake with cocaine IC80; actives deviate in either direction; B-score at 10 µM; hit rate 1.3% among 110,000; AID 449768;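 active = Z score or B-score, a plate-position-corrected score, falls beyond the plate's 99.7% confidence bounds, in either direction; inactive = both scores lie inside the 99.7% bounds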;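 also: scored against the spread of the other compound wells on the same plate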
CYP2C9 act – activators of human CYP2C9; P11712; hit rate 1.4% among 96,000; activation factor at 5 µM; recombinant CYP2C9, luciferin-H conversion, luminescence; hits give high values; factor 1 = untreated enzyme, 0 = blocked;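 active = activation factor of 2 or more for CYP2C9 at a 5 µM dose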;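 also: 0 = sulfaphenazole-blocked wells and 1 = vehicle-only wells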
CYP2C19 inh – human CYP2C19 inhibition; CYP2C19 Supersomes, luciferin-H EGE luminescence, 30 min; inhibition, % at 5 µM; P33261; hit rate 21% among 96,000;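 active = CYP2C19 inhibition above a set limit at 5 µM in the primary screen, cut at about 50% in these data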;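 also: plate controls were negative control wells for no effect and 2.5 mM tranylcypromine positive control for full effect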
CYP2C19 activ – increases human CYP2C19 enzyme activity | 96,000 tested, under 10 active | P33261 | recombinant CYP2C19, luciferin-H EGE luminescence; hits give high values; 0 = fully inhibited enzyme, 1 = untreated enzyme | activation factor at 5 µM;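 active = activation factor of at least 2 at 5 µM in the primary screen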;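 also: 0 = wells with 2.5 mM tranylcypromine and 1 = vehicle-only wells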
D1 mod – allosterically modulates the human D1 dopamine receptor; P21728; AID 641; hit rate 5.9% among 58,000; HEK293 D1, CRE-luciferase, dopamine EC30 potentiation; actives deviate in either direction; B-score at 10 µM;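 active = luminescence count or its row- and column-corrected plate score outside the 99.7% band of the plate's sample wells, on either side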
Target sequence (P21728 whole entry, looked up): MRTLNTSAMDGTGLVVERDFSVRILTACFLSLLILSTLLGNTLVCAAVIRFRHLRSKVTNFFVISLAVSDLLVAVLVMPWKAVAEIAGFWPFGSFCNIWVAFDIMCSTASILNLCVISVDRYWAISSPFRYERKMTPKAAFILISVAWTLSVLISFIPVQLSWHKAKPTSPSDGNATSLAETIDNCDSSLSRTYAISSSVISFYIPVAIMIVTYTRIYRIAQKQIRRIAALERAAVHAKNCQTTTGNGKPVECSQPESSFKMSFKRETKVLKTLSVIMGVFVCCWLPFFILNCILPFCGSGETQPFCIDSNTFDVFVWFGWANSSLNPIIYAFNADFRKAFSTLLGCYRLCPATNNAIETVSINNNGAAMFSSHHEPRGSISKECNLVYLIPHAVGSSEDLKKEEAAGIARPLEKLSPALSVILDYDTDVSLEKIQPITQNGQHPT
* marks the source's active call; other numbers are inactive results; · = no result given. Shown are actives, neighbours in structure and some others; about 28% of the full set was active somewhere.

SMILES | CYP2C9 inhib | DAT uptake mod | CYP2C9 act | CYP2C19 inh | CYP2C19 activ | D1 mod
CCCNC(=O)Nc1ccc2c(c1)N(C)C(=O)c1ccccc1S2 | 79* | 0.33 | 0.2 | 41 | 0.6 | ·
CCn1nc(NC(=O)c2ccccn2)c2cc3cccc(C)c3nc21 | 7 | -0.84 | 0.9 | 2 | 1 | -0.17
CCOC(=O)Cn1c(=O)n(C2CCCC2)c(=O)c2ccccc21 | 77* | -0.46 | 0.2 | 91* | 0.1 | ·
CC(Sc1nc(-c2ccccc2)nc2c1COC(C)(C)C2)C(=O)N1CCOCC1 (stereo not drawn) | 27 | 1.6 | 0.7 | 46 | 0.5 | ·
COc1cccc(C(c2nnnn2Cc2ccccc2)N2CCN(C3CCCC3)CC2)c1OC (stereo not drawn) | 6 | -0.77 | 0.9 | 4 | 1 | -3.5*
Cc1ccc(CNC(=O)c2cnc(-c3ccccn3)nc2C(F)(F)F)cc1 | 44 | 0.69 | 0.6 | 18 | 0.8 | ·
COc1ccc(NC(=O)N2CCC(c3nc(-c4cccs4)no3)CC2)cc1 | 55* | · | 0.5 | 69* | 0.3 | -0.93
COc1cccc(C(=O)Nc2ccc(F)cc2F)c1 | · | 0.85 | · | · | · | ·
CCCOc1ccc(N2C(=O)CC(N(CCc3ccc(OC)cc3)C(=O)c3cccc(F)c3)C2=O)cc1 (stereo not drawn) | 58* | -0.0069 | 0.4 | 62* | 0.4 | ·
CC(Oc1ccc(Cl)cc1Cl)c1nc(-c2ccc(NC(=O)c3ccccn3)cc2)no1 (stereo not drawn) | · | -0.16 | · | · | · | ·
O=C(NC1CCCCCC1)C1CCCN1S(=O)(=O)c1cccc2cccnc12 (stereo not drawn) | -5 | 0.61 | 1.1 | 75* | 0.2 | -0.26
CCC(C)NC(=O)C1CCN(S(=O)(=O)c2cccc3cccnc23)CC1 (stereo not drawn) | -217 | -1.1 | 3.2* | 29 | 0.7 | -1.3
Cc1ccccc1-n1c(SCC(=O)c2cc(C)n(C)c2C)nnc1-c1ccncc1 | 92* | 1.6 | 0.1 | 99* | 0 | 0.24
Cc1sc2nc(C3CC3)nc(N3CCN(S(=O)(=O)c4ccc(F)cc4)CC3)c2c1C | 59* | -0.57 | 0.4 | 37 | 0.6 | 1.2
S=C(Nc1ccc(Cl)cc1Cl)Nc1ccccc1Oc1ccccc1 | -11 | -0.19 | 1.1 | -14 | 1.1 | ·
COc1ccccc1-c1cc2ccccc2[nH]1 | · | 0.56 | · | · | · | ·
CCc1nnc(NC(=O)CSc2nnc(-c3cccnc3)n2CC)s1 | 19 | 0.38 | 0.8 | -2 | 1 | ·
COc1ccc([C@@H]2Sc3ccccc3N(CCN(C)C)C(=O)[C@@H]2OC(C)=O)cc1 | · | 0.41 | · | · | · | -6.8*
Cc1ccc(N2C(=O)CC(Sc3nc4ccccc4o3)C2=O)cc1Cl (stereo not drawn) | 17 | -7.2* | 0.8 | 33 | 0.7 | ·
CCc1ccc(S(=O)(=O)NC(CC(=O)O)c2ccccc2)cc1 (stereo not drawn) | 18 | -0.7 | 0.8 | -7 | 1.1 | -6.5*
COc1ccc(C(=O)CC2OC(=O)c3ccccc32)cc1OC (stereo not drawn) | · | 1.2 | · | · | · | ·
Fc1cc2nc(-c3ccncc3)[nH]c2cc1F | 47 | · | 0.5 | 64* | 0.4 | -0.46
COc1ccc(-c2nnc(CSc3nc4ccccc4c(=O)n3CC3CCCO3)o2)cc1OC (stereo not drawn) | · | · | · | · | · | 11*
CC(=O)c1cccc(NC(=S)NC(=O)C(C)C)c1 | 52* | 0.4 | 0.5 | 40 | 0.6 | ·
COc1ccc(CN(C(=O)Cc2c[nH]c3ccccc23)C(C(=O)NC2CCCCC2)c2ccc(C)o2)cc1 (stereo not drawn) | 94* | 1.2 | 0.1 | 93* | 0.1 | ·
SMILES | CYP2C9 inhib | DAT uptake mod | CYP2C9 act | CYP2C19 inh | CYP2C19 activ | D1 mod
CCOC(=O)C1CCN(C(=O)c2ccc(Cl)c(S(=O)(=O)N3CCOCC3)c2)CC1 | 22 | 0.17 | 0.8 | 21 | 0.8 | 0.69
COc1ccc(Nc2nc3c(c(=O)n(C)c(=O)n3C)n2CCO)cc1 | 59* | 0.072 | 0.4 | 3 | 1 | 0.7
Cc1ccccc1OCC(=O)Nc1ccc2c(c1)COC2=O | 26 | 0.72 | 0.7 | 24 | 0.8 | 0.0052
COc1cccc(-c2noc(CCC(=O)NC3CCCCC3)n2)c1 | -54 | 1 | 1.5 | 8 | 0.9 | -1.3
CCCCNC(=O)c1ccccc1C(=O)NCCCC | 6 | -0.28 | 0.9 | 11 | 0.9 | -0.61
CCOc1ccc(N2C(=O)CC(NCc3ccc(F)cc3)C2=O)cc1 (stereo not drawn) | 15 | -0.4 | 0.9 | 16 | 0.8 | -0.36
Cc1ccc(-c2csc3nnc(SCC(=O)NCc4ccc5c(c4)OCO5)n23)cc1 | 44 | 0.0074 | 0.6 | 26 | 0.7 | 19*
O=C(c1ccco1)N1CCN(S(=O)(=O)c2ccc(Oc3ccccc3)cc2)CC1 | 84* | 0.34 | 0.2 | 54* | 0.5 | 0.11
